# Screens deposited in PubChem by National Center for Advancing Translational Sciences (NCATS).
# ATXN2 expr inh: reduces ATXN2 reporter expression in HEK-293 cells; Potency, µM (top dose mostly 57 µM), for inactives: at the top dose activity change, negative = inhibition, hits mostly inhibitors; HEK-293 ATXN2-luciferase reporter, luminescence, 24 h; hit rate 0.72% among 360,000; further: on the % scale 0 is the no-effect control and ±100 the full control effect; nearly all actives have a fitted effect of over 55% in size
#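 qHTS (up to 57 uM final) was run with 24 h compound exposure of reporter cells at 37 °C. Each well was multiplexed: SteadyGlo luminescence measured ATXN2-luciferase expression after a fluorogenic Gly-Phe-AFC viability readout (25 uM final).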
# TGFb inhibitor: TGF-b pathway inhibition. HepG2 CAGA-GFP TGF-b/SMAD3 reporter, GFP fluorescence, 18 h; TGF-beta stimulated, 500 pg/mL final. Potency, µM (titrated, usually from 46.1 µM), inactives show top-dose activity, negative = inhibition, actives largely listed as inhibitors. hit rate 1.2% among 410,000. AID 588855; further: on the % scale 0 is the no-effect control and ±100 the full control effect; nearly all actives have a fitted effect of over 65% in size
#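 Per well, imaged GFP fluorescence of HEPG2 CAGA-GFP cells gives the signal; cells get compound, then TGF-beta (500 pg/mL final), 18 h at 37 degrees C; %Activity versus -TGF-beta and +DMSO controls.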
# GLP-1R agonist: activates the human GLP-1 receptor. hit rate 0.007% among 380,000. P43220. HEK293 GLP-1R CRE-luciferase, luminescence, 4-6 h; cells express a hypersensitive GLP-1R form. Potency, µM (titrated, usually from 45.6 µM), for inactives: at the highest dose activation, hits mostly activators; further: % of control where 0% means no effect
# Target sequence (P43220 whole entry, looked up): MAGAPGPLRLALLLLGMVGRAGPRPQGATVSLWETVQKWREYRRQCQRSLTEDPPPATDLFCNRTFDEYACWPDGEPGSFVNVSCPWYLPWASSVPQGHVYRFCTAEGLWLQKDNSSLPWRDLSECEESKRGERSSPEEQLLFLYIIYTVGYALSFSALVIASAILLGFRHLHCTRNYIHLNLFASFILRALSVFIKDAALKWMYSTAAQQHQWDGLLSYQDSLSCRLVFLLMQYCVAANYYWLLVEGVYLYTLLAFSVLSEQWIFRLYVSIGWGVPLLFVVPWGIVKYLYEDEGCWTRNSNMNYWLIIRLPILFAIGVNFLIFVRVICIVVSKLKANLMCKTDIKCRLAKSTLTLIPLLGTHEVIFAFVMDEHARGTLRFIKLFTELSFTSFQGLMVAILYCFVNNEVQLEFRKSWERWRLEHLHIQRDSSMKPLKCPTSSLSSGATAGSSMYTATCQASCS
# GLP1R inv ag: inverse agonists of human GLP-1 receptor; HEK293 GLP-1R CRE-luciferase, luminescence, 24 h; GLP-1R form is constitutively active; hit rate 1.6% among 410,000; Potency, µM (top dose mostly 38.3 µM), for the others: top-dose activity change, negative = inhibition, actives largely listed as inhibitors; AID 624417; P43220; further: on the % scale 0 is the no-effect control and ±100 the full control effect; nearly all actives have a fitted effect of over 55% in size
#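 Using stably transfected HEK293 (constitutively active GLP-1R, cAMP-luciferase reporter), compounds were incubated 24 hr and luciferase measured by luminescence.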
# S2 tox: cell viability loss in ATXN counter-screen | hit rate 0.49% among 400,000 | Potency, µM (doses to about 56.7 µM), usual class: cytotoxic | S2 cells (HEK-293 line with an ATXN2-luciferase reporter) viability, CellTiter-Fluor protease fluorescence, 24 h | AID 651635; further: nearly all actives have a fitted effect of over 40% in size
# HepG2 tox-1: counter-screen for TGF-b inhibitors: cytotoxicity in HepG2 cells | hit rate 0.76% among 410,000 | HepG2 CAGA-GFP viability, ATP luminescence, 18 h | Potency, µM (titrated, usually from 46.1 µM), for the others: at the highest dose activity change, negative = cytotoxicity, most hits filed as cytotoxic
#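 CellTiter-Glo luminescence gave cytotoxicity after 18 hours at 37 degrees C. The cells were HepG2 CAGA-GFP in 1% FBS DMEM, stimulated with 500 pg/mL TGF-beta after compound addition. %Activity was normalised to no-cell wells (complete cell-killing) and DMSO (no toxicity), and curves were fitted and classified.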
# TGFb confirm: confirmation of TGF-b signaling inhibitors in HepG2 reporter cells | shares compounds with TGFb inhibitor | HepG2 CAGA-GFP TGF-b reporter, GFP fluorescence, 18 h; cells stimulated with TGF-beta, 500 pg/mL | Potency, µM (top dose mostly 46.1 µM), inactives show at the top dose activity, negative = inhibition, actives largely listed as inhibitors | hit rate 63% among 1,600 | AID 720534; further: on the % scale 0 is the no-effect control and ±100 the full control effect; nearly all actives have a fitted effect of over 65% in size
# HepG2 tox-2: counter-screen for TGF-b inhibitors: cytotoxicity in HepG2 cells; Potency, µM (doses to about 46.1 µM), without a hit: at the highest dose activity, negative = cytotoxicity, actives largely listed as inhibitors; HepG2 CAGA-GFP viability, ATP luminescence, 18 h; cells stimulated with TGF-beta, 500 pg/mL; hit rate 27% among 1,600; shares compounds with TGFb inhibitor; further: on the % scale 0 is the no-effect control and ±100 the full control effect; nearly all actives have a fitted effect of over 70% in size
# TGFb CCL64 inh: orthogonal confirmation of TGF-b inhibitors in CCL64 cells. shares compounds with TGFb inhibitor. CCL64 CAGA-GFP reporter, TGF-b stimulated, GFP fluorescence, 18 h. Potency, µM (highest dose often 46.1 µM), for inactives: top-dose activity, negative = inhibition, most hits filed as inhibitors. hit rate 41% among 1,600. AID 720536; further: nearly all actives have a fitted effect of over 65% in size
# TGFb COP inh: validation of TGF-b inhibitors in HepG2 COP promoter reporter. shares compounds with TGFb inhibitor. HepG2 COP-GFP TGF-b reporter, GFP fluorescence, 18 h; cells stimulated by added recombinant TGF-beta. Potency, µM (series often up to 46.1 µM), for inactives: at the top dose activity, negative = inhibition, actives largely listed as inhibitors. hit rate 3% among 1,600. AID 720537; further: nearly all actives have a fitted effect of over 70% in size
# An asterisk follows results filed as active; i = inactive; ? = inconclusive; · = not tested or not shown. Rows were chosen to be rich in hits. Some 3.7% of all compounds tested hit in one or more screens of this group. The call rests on the fitted dose curve; in most records, active means well fitted curve in the direction sought with a large enough effect; inconclusive means small, poorly fitted or top-dose-only effect, or another doubt; inactive means no such curve, though single readings can be large; an effect the other way counts as inactive or inconclusive. Potency means the concentration at half of the fitted maximal effect.
SMILES,ATXN2 expr inh,TGFb inhibitor,GLP-1R agonist,GLP1R inv ag,S2 tox,HepG2 tox-1,TGFb confirm,HepG2 tox-2,TGFb CCL64 inh,TGFb COP inh
CC(=O)c1ccc(-c2cnc3c(NC=O)cc(-c4ccc(C(=O)N5CCOCC5)cc4)cn23)cc1,-25.9%,?,12.6%,?,i,-5.0%,?,?,?,56.6%
CCC[C@H]1NC(=O)[C@H](C)N(C)C(=O)C(C)(C)C(=O)C(C)NC(=O)[C@H](Cc2ccc(OC)cc2)N(C)C(=O)[C@H](C(C)C)N(C)C(=O)CNC(=O)[C@H](CC(C)C)N(C)C(=O)CNC(=O)[C@H]([C@@H](C)CC)OC(=O)[C@H]1C (stereo partly drawn),?,1.12µM*,-3.2%,?,?,-7.3%,0.366µM*,?,0.291µM*,95.9%
OCC1(Cc2ccccc2)CCN(Cc2cnc(-c3ccc(Cl)cc3)nc2)CC1,22.1%,8.91µM*,19.2%,?,i,15.8µM*,-10.3%,?,0.3%,35.6%
Cc1ccccc1NC(=O)c1c(C)oc2ccc(O)c(CN3CCCCCC3)c12,·,?,·,?,·,-38.2%,·,·,·,·
CC(C)(CO)NC(=O)c1cnn(-c2nccc(-c3ccc4c(c3)OCO4)n2)c1C1CC1,·,·,·,·,i,·,·,·,·,·
O=[N+]([O-])c1cc2no[n+]([O-])c2cc1N1CCCCC1,9.47µM*,2.82µM*,-0.9%,0.6%,5.32µM*,5.5%,1.64µM*,6.51µM*,3.66µM*,?
O=C(CSc1nnnn1-c1cccc2c1CCCC2)N1CCCC1,-4.2%,-14.9%,-7.2%,?,i,5.1%,·,·,·,·
CN(C(=S)NC(=O)c1ccccc1Br)C1CCCCC1,-12.6%,?,2.5%,10µM*,i,-23.0%,-19.8%,-13.5%,8.6%,1.5%
Cc1nc(NCc2ccco2)c2c(C)c(C)sc2n1,11.2µM*,7.94µM*,-15.2%,?,?,-37.4%,8.2µM*,5.17µM*,-99.0%,37.7%
CC/C=C(\C(=O)N[C@@H]1C(=O)N2C(C(=O)OCOC(=O)C(C)(C)C)=C(COC(N)=O)CS[C@H]12)c1csc(N)n1,-1.3%,·,·,·,i,·,·,·,·,·
OC(c1cc(-c2ccc(C(F)(F)F)cc2)nc(C(F)(F)F)c1)C1CCCCN1 (stereo not drawn),·,2.82µM*,-15.5%,?,3.16µM*,-83.8%,6.51µM*,23.1µM*,23.1µM*,?
NC(=O)CC(NC(=O)Cc1ccc(Br)cc1)c1ccc(N2CCN(c3ccccn3)CC2)c([N+](=O)[O-])c1 (stereo not drawn),?,7.94µM*,-4.5%,?,?,-58.4%,?,?,-0.1%,0.1%
C[C@]12c3[nH]c4ccc(Cl)cc4c3CCN1C(=O)[C@@H](CC(=O)NCCC1=CCCCC1)C[C@@H]2C(=O)N1CCOCC1,?,?,-0.8%,?,?,-26.1%,16.4µM*,-9.0%,?,2.0%
CCOC(=O)C1=C[C@@H](C(C)(C)C)N(S(=O)(=O)c2ccc(C)cc2)[C@H]1c1ccc(OC)cc1,0.5%,?,-1.5%,?,i,-15.7%,·,·,·,·
N=c1nc(-c2ccccc2)n(-c2ccccc2)s1,·,-1.1%,·,·,·,-12.7%,·,·,·,·
O=C(NCCc1ccccn1)C1CC12CCN(C(=O)c1ccc(F)cc1Cl)CC2 (stereo not drawn),·,·,·,·,i,·,·,·,·,·
O=NN(CCCl)C(=O)NC1CCCCC1,-18.5%,·,-0.9%,·,i,·,·,·,·,·
CC(C)C[C@H]1CNC(=S)N1CC1CCCN1C[C@H](CC(C)C)N1C[C@H](Cc2ccc(O)cc2)N(CC2CCCCC2)C1=S (stereo partly drawn),?,10µM*,-6.0%,?,?,11.2µM*,?,?,?,?
CC(C)C[C@H]1CNC(=S)N1C[C@H]1CCCN1C[C@H](Cc1ccc(O)cc1)N1C[C@H](CC(C)C)N(CC2CCCCCC2)C1=S,?,6.31µM*,5.1%,?,10µM*,-22.8%,4.61µM*,?,10.3µM*,25.1%
Cc1cc(C)c(C(=O)NCc2nc(-c3cccc(NC(=O)C4CCCN(C)C4)c3)oc2C)[nH]1 (stereo not drawn),·,·,·,·,i,·,·,·,·,·
CCOC(=O)C1=C[C@@H](C(C)(C)C)N(S(=O)(=O)c2ccc(OC)cc2)[C@H]1c1ccccc1,-9.3%,11.2µM*,11.1%,?,i,-20.3%,9.2µM*,-28.8%,-29.2%,-3.2%
COc1ccc(-c2csc(NC(=O)c3ccccc3NS(=O)(=O)c3ccc(F)c(F)c3)n2)cc1,7.08µM*,1.78µM*,0.5%,?,?,-41.9%,2.31µM*,1.46µM*,1.84µM*,-8.7%
CC(C)C[C@H]1CNC(=S)N1C[C@H]1CCCN1C[C@H](Cc1ccccc1)N1C[C@H](Cc2ccc(O)cc2)N(CC2CCCCCC2)C1=S,?,10µM*,-4.1%,?,15.8µM*,-20.9%,18.4µM*,?,?,35.5%
COc1ccc(C(=O)c2cn(Cc3ccccc3F)c3ccc(F)cc3c2=O)cc1,-21.5%,?,·,?,i,-14.2%,·,·,·,·
O=C(NCC1CC1)c1ccc2nc(-c3ccoc3)c(-c3ccoc3)nc2c1,·,-2.0%,·,·,·,-14.8%,·,·,·,·
COc1ccc(OC)c(-c2nnc3n2N=C(c2ccc(OC)c(OC4CCOC4)c2)CS3)c1 (stereo not drawn),-11.9%,?,?,·,?,-0.5%,·,·,·,·
Oc1ccc(/C=N/Nc2ccnc3cc(Cl)ccc23)c(O)c1O,2.6%,0.0%,5.2%,4.5%,i,-1.0%,·,·,·,·
O=[N+]([O-])c1ccc(Nc2nc(NCCN3CCOCC3)nc(Nc3ccc(Cl)cc3)n2)cc1,·,?,·,·,·,-76.8%,·,·,·,·
CC[C@H](C)C1OC(=O)[C@@H](C)[C@@H](CC)NC(=O)[C@H](C)N(C)C(=O)C(C)(C)C(=O)C(C)NC(=O)[C@H](Cc2ccc(OC)cc2)N(C)C(=O)[C@H](C(C)C)N(C)C(=O)CNC(=O)[C@H](CC(C)C)N(C)C(=O)CNC1=O (stereo partly drawn),?,0.501µM*,-23.2%,?,?,4.0%,1.03µM*,?,1.3µM*,46.8%
CCOc1ccccc1-n1c(CNc2ccc(F)cc2)nnc1SCC(=O)NCc1ccco1,0.1%,8.91µM*,-3.7%,0.0%,?,2.3%,?,-2.1%,0.2%,3.5%
